uPA surface inh: blocks generation of uPA at the cell surface | Potency, µM (titrated, usually from 38.3 µM), inactives show top-dose activity change, negative = inhibition, most hits filed as inhibitors | cell surface uPA generation assay, qHTS | hit rate 0.31% among 330,000; active = well fitted inhibition curve with a large enough effect; inconclusive = small, poorly fitted or top-dose-only effect; inactive = no such curve, though single readings can be large or run the other way; tested in mouse RAW 264.7 cells; note: potency is the fitted concentration of half-maximal effect; % is set by controls: 0 for no effect and ±100 for the full control effect; nearly all actives have a fitted effect of over 55% in size
MmCpn inh: inhibitors of Methanococcus maripaludis chaperonin TRiC (MmCpn); purified Mm-Cpn ATPase, ADP Transcreener TR-FRET; Potency, µM (top dose mostly 76.9 µM), for the others: top-dose activity, negative = inhibition, most hits filed as inhibitors; hit rate 0.031% among 330,000; AID 504842; note: potency is the fitted concentration of half-maximal effect; % is set by controls: 0 for no effect and ±100 for the full control effect; nearly all actives have a fitted effect of over 80% in size
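TR-FRET (320 nm excitation; 590 and 665 nm emission) reports ADP made from 10 uM ATP by 25 nM enzyme; compounds were preincubated 10 min, reaction run 30 min, both at 37°C.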
Akt phos inh: Akt phosphorylation inhibition; hit rate 0.32% among 360,000; AID 651550; activity change, % for hits at 50 µM; Neuro2A IGF-stimulated pAkt S473 HTRF, 20 min; active compounds read low; in the data active = activity change below about -80%; inconclusive = mostly about -51% to -80%; note: % is set by controls: 0 for no effect and ±100 for the full control effect
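Neuro2A cells (4,500/well, DMEM with 0.5% FBS) were treated with compound at a single 50 µM final concentration, stimulated with 6 nM IGF for 20 min at 37 °C, and lysed. Phospho-Akt Ser473 was read by HTRF as 665/615 ratio ×10^4.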
CCT chaperon mod: cytosolic chaperonin activity modulation; activity change, % (no concentration beside the values), hits read low; hit rate 0.3% among 360,000; purified chaperonin ATPase assay, HTRF ADP detection, 30 min; in the data active = activity change below about -30%; note: % is set by controls: 0 for no effect and ±100 for the full control effect
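Enzyme 40 or 20 nM (batch-dependent) in Tris pH 7.4/KCl/MgCl2/DTT; cpd 76 uM single point; ATP 10 uM; 30 min 37 °C; Transcreener ADP HTRF detection, 30 min RT; ratio 665/615.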
Epigenetic reg: epigenetic control regulation, reporter derepression | murine LDR cells, GFP reporter derepression, 30 h | Potency, µM (series often up to 53.9 µM), inactives show at the highest dose GFP activation, hits mostly activators | hit rate 0.2% among 280,000 | AID 1865; note: potency is the fitted concentration of half-maximal effect; % of control where 0% means no effect; nearly all actives have a fitted effect of over 60% in size
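Murine LDR cells carrying a silenced, genomically integrated CMV-driven GFP reporter were exposed to compound for 30 hours at 37 C. After PBS washes, GFP-positive cells (20–120 um objects) were counted by laser-scanning microplate cytometry.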
MBNL1-CUG inh: MBNL1-poly(CUG) RNA binding inhibition. Q9NR56. TR-FRET MBNL1-His/biotin-(CUG)12 binding, 665/545 ratio. Potency, µM (top dose mostly 57.5 µM), inactives show at the highest dose activity change, negative = inhibition, hits mostly inhibitors. hit rate 0.036% among 280,000; active = well fitted inhibition curve with a large enough effect in the signal ratio, with a control signal flat, not every such curve was filed as active; inconclusive = small, poorly fitted or top-dose-only effect, or effect the other way, or a change in a side signal; inactive = no such curve, though single readings can be large or run the other way; the % refers to the signal ratio; note: potency is the fitted concentration of half-maximal effect; % is set by controls: 0 for no effect and ±100 for the full control effect
Target sequence (Q9NR56 whole entry, looked up): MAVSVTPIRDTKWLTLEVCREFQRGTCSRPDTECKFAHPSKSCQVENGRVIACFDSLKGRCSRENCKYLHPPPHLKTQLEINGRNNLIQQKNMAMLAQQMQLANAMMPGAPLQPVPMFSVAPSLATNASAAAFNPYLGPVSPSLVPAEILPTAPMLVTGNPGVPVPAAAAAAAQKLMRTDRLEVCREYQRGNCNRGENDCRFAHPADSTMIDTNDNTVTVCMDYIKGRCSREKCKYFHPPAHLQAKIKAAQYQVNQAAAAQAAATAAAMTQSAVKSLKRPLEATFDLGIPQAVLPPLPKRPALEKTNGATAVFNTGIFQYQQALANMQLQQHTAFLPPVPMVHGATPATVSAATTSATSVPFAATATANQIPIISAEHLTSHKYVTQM
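Compound titration spanned 92 nM–58 uM against the MBNL1-His/biotin-(CUG)12 complex. After 60 min at room temperature with 5 nM streptavidin-XL665 and 0.055 ng/ul terbium anti-His, ratiometric 665/545 nm emission (Ex 340 nm) normalized to controls.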
The depositor's hits bear a star; [ ] = another dose, or the depositor's remark. Compounds with a hit are over-represented: about 0.97% of the library has one in this group of screens. Unless noted, calls come from the whole dose curve; as a rule, active = well fitted curve in the direction sought with a large enough effect; inconclusive = small, poorly fitted or top-dose-only effect, or another doubt; inactive = no such curve, though single readings can be large; an effect the other way counts as inactive or inconclusive.

`CCOC(=O)c1ccc(NC(=O)C23CCC(C)(C(=O)O2)C3(C)C)cc1` (stereo not given) gave uPA surface inh 2.4%, MmCpn inh -0.3%, Akt phos inh inactive, CCT chaperon mod -38.2*, Epigenetic reg -1.9% and MBNL1-CUG inh -12.4%.
Screening COCCNC(=O)c1cccc(S(=O)(=O)N2CC3(C)CC2CC(C)(C)C3)c1 (stereo not given) returned uPA surface inh 3.98µM*, MmCpn inh -0.2%, Akt phos inh inactive and CCT chaperon mod 0.6.
For Clc1ccc(-c2cccc3nccn23)c(Cl)c1 the results were Akt phos inh inactive and CCT chaperon mod -76.5*.
`Cc1nonc1NC(=O)c1ccc(Cl)c(S(=O)(=O)N2CCCCC2)c1` gave uPA surface inh 1.2%, MmCpn inh 0.9%, Akt phos inh -98.4%*, CCT chaperon mod -5.1, Epigenetic reg -1.0% and MBNL1-CUG inh -4.4%.
Screening CCOC(=O)[C@]1(C(NC(=O)OC)c2ccco2)CCCC1=O (stereo not given in full) returned Epigenetic reg 0.0%[10.1 µM].
Screening CC1CCN(C(=O)CSc2nnc(CN3CCOCC3)n2-c2ccccc2)CC1 returned uPA surface inh -1.6%, MmCpn inh 0.4%, Akt phos inh inactive, CCT chaperon mod 0.4, Epigenetic reg -1.1% and MBNL1-CUG inh -6.0%.
C[C@@H]1NC(=O)N[C@@H]1CCCCCC(=O)O was read as uPA surface inh -22.2%, Akt phos inh inactive and CCT chaperon mod -2.1.
Screening Cc1ccccc1-n1nc2c(c1NC(=O)C(C)(C)C)CS(=O)(=O)C2 returned uPA surface inh 13.5%, MmCpn inh 2.4%, Akt phos inh inactive, CCT chaperon mod -43.0* and MBNL1-CUG inh -7.0%.
For Cc1nc2c(C(=O)NCCC3=CCCCC3)c[nH]n2c(=O)c1Cl the results were uPA surface inh -5.7%, MmCpn inh 0.6%, Akt phos inh inactive, CCT chaperon mod -38.8*, Epigenetic reg -1.1% and MBNL1-CUG inh -7.1%.
CCOc1ccc(OCC(=O)N2CCOCC2)cc1 was read as uPA surface inh 9.4%, MmCpn inh 0.2%, Akt phos inh -98.5%*, CCT chaperon mod -5.5, Epigenetic reg -0.1% and MBNL1-CUG inh -8.9%.
For CC(C)CC(=O)Nc1ccc2c(c1)oc1ccccc12 the results were uPA surface inh -9.2%, MmCpn inh 1.4%, Akt phos inh inactive, CCT chaperon mod -40.3*, Epigenetic reg -2.2% and MBNL1-CUG inh -1.4%.
`NCCCC(N)CC(=O)NCC1NC(=O)C(CO)NC(=O)C(N)CNC(=O)C(C2CCN=C(N)N2)NC(=O)/C(=C\NC(N)=O)NC1=O` (stereo not given) gave Epigenetic reg 0.0%.
Screening CCCCCn1c(SCCc2ccccc2)nc2c1c(=O)[nH]c(=O)n2C returned uPA surface inh -0.9%, MmCpn inh 1.5%, Akt phos inh -112.3%*, CCT chaperon mod -0.5, Epigenetic reg -1.7% and MBNL1-CUG inh 5.4%.
`COC(=O)c1ccc(CNC(=O)CSc2nnc(COc3ccccc3)n2C)o1` gave uPA surface inh 4.9%, MmCpn inh 0.8%, Akt phos inh -109.9%*, CCT chaperon mod -1.3, Epigenetic reg -1.1% and MBNL1-CUG inh -3.7%.
CCc1nnc(NC(=O)CCC(=O)N2CCN(Cc3ccc(Cl)cc3)CC2)s1 was read as uPA surface inh -4.9%, MmCpn inh -0.2%, Akt phos inh inactive, CCT chaperon mod -3.5, Epigenetic reg 1.0% and MBNL1-CUG inh -5.8%.
`CCN(CC)S(=O)(=O)c1ccc(N/N=C(\C)c2ccc(OC)cc2O)nc1` gave uPA surface inh 5.62µM*, MmCpn inh 1.8%, Akt phos inh inactive, CCT chaperon mod -1.8, Epigenetic reg inconclusive and MBNL1-CUG inh -3.6%.
COC(=O)c1sc(S(=O)(=O)N2CCCCC2C(=O)O)c(C(=O)OC)c1C (stereo not given) was read as uPA surface inh 3.1%, MmCpn inh -0.2%, Akt phos inh inactive, CCT chaperon mod 0.2, Epigenetic reg 3.1% and MBNL1-CUG inh 3.0%.
